This note sets out measurements from the OligoGym collection.
Further: reference of the scale not given here.

The target in the first experiment is CCL13. Put plainly: pooled miR-30 sensor sort-seq; sequence = guide strand. The following applies: shRNA.
For TCTGAAGATGACAGCCTTCTGG, the sensor-assay potency score (higher = more potent) is -0.807.
On to TTTCATATAATTCTGGACCCAC, for which the sensor-assay potency score (higher = more potent) turned out to be 0.0997.
Same read-out and setting: under TAACACATAGTACATTTTGAAT stands -1.62.

A further experiment concerns the target CCL23. The description is as above. The following applies: shRNA.
Take TTCAAAGTAACTCTCCAGGAGT: the sensor-assay potency score (higher = more potent) is -0.524.
Same read-out and setting: under TTTGACATCATGAACTCTGTCT stands 0.483; under TTGGAGCACTCGCTGTTCGTTT, -0.72; under TGAACTCTGTCTCTGCATCTTT, -0.137.
On the same count and under the same terms, next, AGTAGCATGGAATCTGTCCAGA: -1.79.
On to TCATGAACTCTGTCTCTGCATC, for which the sensor-assay potency score (higher = more potent) was -0.664.
For TCCAAGGGCAGTAACAAGCATG, the sensor-assay potency score (higher = more potent) was -1.61.
The same measure, in the same setting: under TCTCACGCAAACCTGAACTTGC stands -0.191; under TAGTAGCATGGAATCTGTCCAG, -0.782; under TGAACTTGCTTATCACTGGGGT, 0.574.
Sequence TCTGTCTCTGCATCTTTTGTGA displayed a sensor-assay potency score (higher = more potent) of -0.455.
With TCTGCATCTTTTGTGACCCGGG, the sensor-assay potency score (higher = more potent) is -0.271.

A further experiment concerns the target CCL26. Described as above. The following applies: shRNA.
The sequence TCTTTTGGTAGTGAATATCACA yielded a sensor-assay potency score (higher = more potent) of -1.4.
The sequence TATTGGAAGCAGCAGGTCTTGG displayed a sensor-assay potency score (higher = more potent) of -1.48.
With TTGTGGCTGTATTGGAAGCAGC, the sensor-assay potency score (higher = more potent) is -1.27.
In the case of TTGGATATGTCACTCCCACGTG, the sensor-assay potency score (higher = more potent) is -0.51.
In the case of TAGCTTCGCACCCAGGTCCAGG, the sensor-assay potency score (higher = more potent) was -1.45.
TTCTTGCCTCTTTTGGTAGTGA had a sensor-assay potency score (higher = more potent) of -0.89.
The same measure, in the same setting: under TAGTGAATATCACAGCCCGCTG stands -1.27; under TGGATGGGTACAGACTTTCTTG, -1.49; under TTGGTAGTGAATATCACAGCCC, -0.403.
Still for that read-out and setting: under TTTTGGTAGTGAATATCACAGC stands -0.793.

The target in another experiment is CCL28. Described as above. The following applies: shRNA.
With TGCACTTTCATCCACTGCTTAA, the sensor-assay potency score (higher = more potent) is -1.51.
The same measure, in the same setting: under TTCTTCTGCGCTTGACATGAAG stands -1.32; under TTTTCTTGGCAGCTTGCACTTT, -0.496; under TTGCCATGGTGTTTCTTCCTGT, -0.322.
On the same count and under the same terms, under TTAACAGTATGGTTGTGCGGGC stands -0.737; under ATATGATGTGAAACCTCCGTGC, -0.448.
AATATGATGTGAAACCTCCGTG had a sensor-assay potency score (higher = more potent) of 0.282.
Still for that read-out and setting: next, TTTCTTGGCAGCTTGCACTTTC: 0.0736; TCCTGTGGCAAACATTTCCTTT: -1.54; TGATGTGAAACCTCCGTGCAAC: -1.14.
Turning to TTGCACTTTCATCCACTGCTTA, the sensor-assay potency score (higher = more potent) was -0.197.
Same read-out and setting: next, ACACATATTCACTCTTTCCAGG: -1.19.

The next experiment addresses CCNA1. The experiment is described as above. The following applies: shRNA.
Sequence TTTGTGTATGTATCATCGGTGA yielded a sensor-assay potency score (higher = more potent) of -0.746.
Still for that read-out and setting: next, TATATCTCTTCATATTTCGAAG: -1.14; TGAGTATCTGACAAGCATCGGG: 0.0337.
